GRIN3A LBD mod – binders of NR3A ligand-binding domain, primary screen, biophysical, differential scanning fluorimetry, uHTS. AID 1259313, 2017. Tm shift relative to glycine control, % at 25 µM. Glutamate receptor ionotropic, NMDA 3A (GRIN3A) ligand-binding domain. NR3A LBD differential scanning fluorimetry, Tm shift; 0% = protein alone, 100% = glycine-bound protein. actives 2.5% (n = 340,000);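 active = melting temperature shift of at least 10% of the positive control shift, at one fixed dose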
ADAM17 inh – ADAM17 inhibitors, primary screen, biochemical, QFRET | inhibition, % at 6.95 µM | AID 720648, 2013 | recombinant ADAM17, EDANS/DABCYL FRET peptide cleavage | actives 0.83% (n = 370,000) | Disintegrin and metalloproteinase domain-containing protein 17 (Homo sapiens), P78536;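 active = inhibition above the mean of compounds lying between control limits plus 3 SD, set per campaign, cut at about 8.5% in these data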;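 note: 0% = DMSO-only wells as the low control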
Target sequence (P78536 215-824 limits assumed): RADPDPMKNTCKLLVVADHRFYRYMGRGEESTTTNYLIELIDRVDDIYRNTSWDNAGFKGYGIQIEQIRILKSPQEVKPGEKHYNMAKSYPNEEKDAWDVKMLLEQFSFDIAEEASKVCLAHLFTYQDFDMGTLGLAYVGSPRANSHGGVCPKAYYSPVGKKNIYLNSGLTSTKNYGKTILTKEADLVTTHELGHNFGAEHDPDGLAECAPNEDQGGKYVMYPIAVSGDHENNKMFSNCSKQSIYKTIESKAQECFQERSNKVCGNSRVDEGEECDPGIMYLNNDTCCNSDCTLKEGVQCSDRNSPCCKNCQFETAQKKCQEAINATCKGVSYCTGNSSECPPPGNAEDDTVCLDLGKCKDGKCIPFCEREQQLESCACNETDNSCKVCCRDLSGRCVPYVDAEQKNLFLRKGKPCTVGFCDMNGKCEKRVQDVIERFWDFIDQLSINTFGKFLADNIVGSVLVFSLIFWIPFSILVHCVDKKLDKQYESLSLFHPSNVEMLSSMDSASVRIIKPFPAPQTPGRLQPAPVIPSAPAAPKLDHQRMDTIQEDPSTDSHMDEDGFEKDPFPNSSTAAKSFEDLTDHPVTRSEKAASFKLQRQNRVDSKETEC
AHR activator – AHR activators, primary screen, cell-based, luminescence, luciferase reporter, human. Aryl hydrocarbon receptor (Homo sapiens), P35869. AHR-responsive luciferase reporter cells. activation, % at 5 µM. actives 2.5% (n = 320,000). AID 2796, 2010; in the data active = activation above about 47%;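 note: 0% = vehicle wells and 100% = reference agonist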
ADAM10 inh – human ADAM10 inhibitors, primary screen, biochemical, QFRET, HTS; actives 0.62% (n = 370,000); inhibition, % at 7 µM; recombinant ADAM10, EDANS/DABCYL FRET peptide cleavage, 3 h;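 active = inhibition above a per-campaign cutoff equal to the mean of compounds falling between control-based bounds plus 3 SD, cut at about 20% in these data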;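 note: 0% = DMSO wells while the 100% control is not disclosed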
rCAG RNA binder – binders of r(CAG) RNA repeats, primary screen, biochemical, fluorescence. inhibition, % at 3 µM. AID 651821, 2012. r(CAG) RNA repeat, TO-PRO-1 dye displacement fluorescence. actives 1.3% (n = 370,000);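 active = inhibition above the plate cutoff, the mean of all test compounds on that plate plus 3 SD, cut at about 35% in these data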;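 note: 0% = DMSO alone and 100% = 100 µM mitoxantrone as full dye displacement; higher means more dye released from RNA so lower well fluorescence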
proKLK7 act – proKLK7 zymogen activators, primary screen, biochemical, fluorescence intensity | AID 652039, 2013 | purified proKLK7, EDANS-DABCYL substrate fluorescence; 100% is mature enzyme control, 0% vehicle | activation, % at 7 µM | actives 0.9% (n = 370,000) | Kallikrein-7 (Homo sapiens), P49862;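 active = activation above the mean of all tested compounds plus 3 SD, computed per campaign excluding outliers beyond control limits, cut at about 13% in these data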
proKLK7 act conf – proKLK7 zymogen activators, confirmation, biochemical, fluorescence intensity, triplicate; shares compounds with proKLK7 act; actives 68% (n = 3,200); activation, % at 7 µM; purified proKLK7, EDANS-DABCYL substrate fluorescence; scaled: vehicle 0, mature enzyme 100;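 active = activation, as change over the incubation, above the mean of all tested compounds plus 3 SD, cut at about 13% in these data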
EDANS interfere – EDANS-DABCYL substrate optical interference, artefact control for kallikrein-7 zymogen activator project, biochemical, fluorescence intensity, high throughput; shares compounds with proKLK7 act; no enzyme, 4 h; solvent 0%, active enzyme control 100%; activation, % at 7 µM; actives 80% (n = 3,200); AID 686952, 2013;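 active = activation above the all-compound mean plus 3 SD, ignoring values outside control-based bounds, cut at about 4.8% in these data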;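 note: value is the 4 h activation minus the activation read at time zero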
K7 EDANS ctr – counter-screen for kallikrein-7 activators: EDANS-DABCYL interference, dose response; shares compounds with proKLK7 act; EDANS-DABCYL peptide fluorescence interference, no enzyme; EC50, µM; actives 20% (n = 250); AID 720493;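 active = compounds that raise the fluorescence signal in this interference counterscreen, with EC50 at or below 10 µM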;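 note: intact quenched peptide substrate alone read at 355 nm excitation and 520 nm emission; signal is fluorescence gain from T0 to T4 after four hours at room temperature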
* = called active by the depositor; i = inactive; · = not tested or not shown. This is a sample that favours compounds with a hit; in the whole collection about 7% have one here.

SMILES	GRIN3A LBD mod	ADAM17 inh	AHR activator	ADAM10 inh	rCAG RNA binder	proKLK7 act	proKLK7 act conf	EDANS interfere	others
Cc1cccc(-n2c(SCC(=O)N3CCCC3)nc3n[nH]c(C)c3c2=N)c1	-1	-3	19	4	1	30*	70*	43*	K7 EDANS ctr=i
COc1cc(/C=C/C(=O)Nc2ccncc2)cc(OC)c1OC	-1	-129	6	-390	0	28*	8	18*
O=C(COC(=O)CCCNC(=O)c1ccc(Cl)cc1)NC1CC1	1	-9	0	-6	2	14*	-1	-1
COc1cc([N+](=O)[O-])ccc1NC(=O)CN1CCc2cc(OC)c(OC)cc2C1	-2	-52	·	-139	11	25*	2	2
O=C(Cc1ccccc1)Nc1ccc2oc(-c3cccnc3)nc2c1	2	-162	21	i	3	22*	-10	-9
Cc1nc(Cl)c2c(n1)NC1=C(O2)C(=O)CCC1	-2	-48	4	-137	-45	22*	18*	22*
COc1ccc(C(=O)NC(=S)N2CCOCC2)cc1[N+](=O)[O-]	-1	-4	18	-6	-1	0	·	·
CC(NC(=O)CC1Nc2ccccc2NC1=O)c1ccccc1 (centres undefined)	-1	-49	16	-130	8	-2	·	·
Cc1ccc(NC(=O)CN(C)CC(=O)Nc2ccc(F)c(Cl)c2)cc1	-5	1	5	0	0	0	·	·
CCOc1ccc(CCNC(=O)c2cc3sccc3n2Cc2ccccc2)cc1OCC	·	1	·	4	·	·	·	·
CC(SCc1ccccc1)C(=O)Nc1ccc(F)cc1 (centres undefined)	1	2	2	14	6	0	·	·
CC[C@@H](C)[C@H](NC(=O)Cc1c(C)c2c(cc(C)c3c(C)coc32)oc1=O)C(=O)O	-2	-430	·	i	27	9	·	·
Cc1ccccc1NS(=O)(=O)c1ccc(C(=O)NCC(C)(C)N2CCOCC2)cc1	1	-4	1	-1	1	0	·	·
CCCCCc1cccc2[nH]cc(-c3ccccc3)c12	·	-8	·	-12	4	0	·	·
CCCNC(=S)Nc1ccc2nc(-c3ccccn3)c(-c3ccccn3)nc2c1	0	-79	-1	-336	-2	16*	44*	54*
Cn1c(=O)c2cc(NC(=S)NCc3ccccc3F)ccc2n1C	·	i	·	i	3	34*	10	8.7*
Cc1ccc(N2CC(O)(c3cccs3)[N+]3=C2CCCC3)cc1 (centres undefined)	-3	-4	4	-5	0	0	·	·
COc1ccc(C2C(C#N)=C(N)Oc3c2ccc2cccnc32)cc1OC (centres undefined)	-1	2	-2	2	3	0	·	·
COc1ccc(-c2ccnc3c(C#N)cnn23)cc1	-1	i	-4	i	0	60*	69*	85*
CC1(C)CC(=O)c2cc(OCC(=O)NCCN3CCOCC3)ccc2O1	0	-212	4	i	4	16*	25*	26*
COc1ccc(NC(=O)N(C)[C@H]2C[C@H]3c4[nH]c5ccccc5c4CCN3C(=O)[C@H]2[C@H](C)O)cc1	·	i	·	i	4	88*	8	9.5*
CN(C)c1ccc(/C=C/c2cccc[n+]2[O-])cc1	-1	3	-5	3	-22	32*	216*	236*
Cc1ccc(C(=O)OCC(=O)Nc2ccc3c(c2)OCO3)c(O)c1	0	-4	2	-11	3	1	·	·
COC(=O)CC1=C(C(=O)OC)[C@@H](c2ccccc2[N+](=O)[O-])C(C#N)=C(N)O1	1	-13	21	-40	-2	38*	90*	71*	K7 EDANS ctr=8.7*
Cc1cc(Nc2ccc(Cl)c(C(F)(F)F)c2)cc(=O)n1-c1ccc(Cl)c(C(F)(F)F)c1	·	4	·	-2	8	-8	·	·
SMILES	GRIN3A LBD mod	ADAM17 inh	AHR activator	ADAM10 inh	rCAG RNA binder	proKLK7 act	proKLK7 act conf	EDANS interfere	others
CCOCCCN(C(=O)c1snc(C(N)=O)c1N)C(C(=O)NC1CCCC1)c1ccc(OC)cc1 (centres undefined)	-6	-42	4	-104	-1	3	·	·
CN1CCSc2ccc(C(=O)NCc3cccc(F)c3)cc21	5	i	67*	i	6	49*	51*	1	K7 EDANS ctr=>70
COc1ccc(CCN=C(N)NS(=O)(=O)c2ccccc2)cc1	0	-5	5	4	0	0	·	·
CCc1ccc(-c2cc(C(=O)O)c3ccccc3n2)s1	4	i	·	i	16	66*	60*	60*
Cc1cc(C)nc(NC(=S)N2CCN(c3ncc(C(F)(F)F)cc3Cl)CC2)c1	·	-2	·	5	·	·	·	·
O=C(C=Cc1ccco1)c1cc(Cl)ccc1O	2	-7	·	-22	18	35*	0	1
COC(=O)C1=C(C)N(C)C(=NCc2ccc(C(F)(F)F)cc2)NC1c1cccc(F)c1 (centres undefined)	·	-4	·	-7	7	1	·	·
COc1ccc(C2C3=C(CC(C)(C)CC3=O)N(C)C3=C2C(=O)CC(C)(C)C3)cc1	-4	-307	1	i	-4	35*	16*	25*
CC(C)COc1ccc(-c2csc(N3CCC(C(N)=O)CC3)n2)cc1	·	2	·	3	·	·	·	·
CS(=O)(=O)NN1C(=O)c2ccccc2NC1c1ccccc1F (centres undefined)	-2	-213	1	i	1	35*	4	8.2*
COCCOC(=O)C1=C(C)NC2=C(C(=O)CC(C)(C)C2)C1c1cccnc1 (centres undefined)	-1	-215	1	i	-4	18*	39*	34*
COCCCN=CC1=C(O)CC(c2ccccc2)CC1=O (centres undefined)	-2	-3	4	4	-5	0	·	·

Screens: PubChem BioAssay, several laboratories
